Assay results from the supplement of paper PMC11732987, “Enantioselective OTUD7B fragment discovery through chemoproteomics screening and high-throughput optimisation” (Communications Chemistry, 2025).

Legend:
Test in all cases: log2 ratio of Biotin-Ahx-Ub-VS probe labelling (fragment/DMSO); higher = less target engagement (more negative = stronger competition), active = hit call of the paper (q ≤ 0.05, log2 ratio ≤ -1)
Settings in all cases: compound concentration: 200 uM; treatment time: 3 h
USP42 = target: T1, USP42 (UniProt Q9H9J4)
T1 sequence (whole entry): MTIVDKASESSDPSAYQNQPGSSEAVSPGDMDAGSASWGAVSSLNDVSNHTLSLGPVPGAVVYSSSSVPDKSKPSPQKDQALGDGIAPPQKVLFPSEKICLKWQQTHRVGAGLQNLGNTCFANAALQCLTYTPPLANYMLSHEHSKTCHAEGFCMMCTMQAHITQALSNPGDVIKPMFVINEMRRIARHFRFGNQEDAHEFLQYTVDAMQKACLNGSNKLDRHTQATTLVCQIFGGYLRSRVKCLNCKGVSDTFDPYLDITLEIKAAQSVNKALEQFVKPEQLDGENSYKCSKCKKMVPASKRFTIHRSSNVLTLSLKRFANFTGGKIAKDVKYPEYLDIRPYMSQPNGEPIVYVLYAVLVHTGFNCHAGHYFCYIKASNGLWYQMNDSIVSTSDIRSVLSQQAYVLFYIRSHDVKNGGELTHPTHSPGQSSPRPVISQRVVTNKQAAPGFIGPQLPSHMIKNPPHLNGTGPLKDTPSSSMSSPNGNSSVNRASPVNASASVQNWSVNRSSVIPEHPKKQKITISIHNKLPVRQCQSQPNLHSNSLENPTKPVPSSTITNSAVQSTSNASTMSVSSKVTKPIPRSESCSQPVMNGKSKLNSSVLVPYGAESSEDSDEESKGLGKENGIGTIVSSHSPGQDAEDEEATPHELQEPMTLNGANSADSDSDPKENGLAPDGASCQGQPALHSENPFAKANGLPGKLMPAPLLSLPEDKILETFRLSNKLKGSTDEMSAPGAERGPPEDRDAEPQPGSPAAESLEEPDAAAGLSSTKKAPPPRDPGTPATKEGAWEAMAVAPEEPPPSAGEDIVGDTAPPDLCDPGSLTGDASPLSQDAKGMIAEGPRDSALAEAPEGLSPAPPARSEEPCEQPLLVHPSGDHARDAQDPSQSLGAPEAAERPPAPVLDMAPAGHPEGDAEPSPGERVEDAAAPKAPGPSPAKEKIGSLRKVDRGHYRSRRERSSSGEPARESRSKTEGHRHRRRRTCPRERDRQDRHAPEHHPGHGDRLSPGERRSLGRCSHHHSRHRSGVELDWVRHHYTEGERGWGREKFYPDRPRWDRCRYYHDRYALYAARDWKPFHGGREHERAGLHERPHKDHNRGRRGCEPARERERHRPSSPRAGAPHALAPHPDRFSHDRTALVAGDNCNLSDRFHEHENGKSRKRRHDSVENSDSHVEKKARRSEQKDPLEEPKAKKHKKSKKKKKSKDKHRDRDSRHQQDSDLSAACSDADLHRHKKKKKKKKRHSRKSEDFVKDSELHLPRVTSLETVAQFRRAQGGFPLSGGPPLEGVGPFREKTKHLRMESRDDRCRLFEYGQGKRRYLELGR
Procedure, shortened: (§1)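 Triplicate samples of HEK293T lysate, 495 µg each, received fragment at 200 µM or vehicle for 3 h, followed by Biotin-Ahx-Ub-VS (0.5 µM final) for 1 h. After NeutrAvidin enrichment of labelled DUBs and LysC/trypsin digestion, peptides were run by diaPASEF LC-MS/MS. The values are average log2 fragment/vehicle ratios from global-median-normalised Spectronaut label-free quantities, tested by unpaired t-test on proteins having ≥2 unique peptides.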

USP46 = USP46 (UniProt P62068)
Procedure, shortened: as §1

USP47 = target: T2, USP47 (UniProt Q96K76)
T2 sequence (whole entry): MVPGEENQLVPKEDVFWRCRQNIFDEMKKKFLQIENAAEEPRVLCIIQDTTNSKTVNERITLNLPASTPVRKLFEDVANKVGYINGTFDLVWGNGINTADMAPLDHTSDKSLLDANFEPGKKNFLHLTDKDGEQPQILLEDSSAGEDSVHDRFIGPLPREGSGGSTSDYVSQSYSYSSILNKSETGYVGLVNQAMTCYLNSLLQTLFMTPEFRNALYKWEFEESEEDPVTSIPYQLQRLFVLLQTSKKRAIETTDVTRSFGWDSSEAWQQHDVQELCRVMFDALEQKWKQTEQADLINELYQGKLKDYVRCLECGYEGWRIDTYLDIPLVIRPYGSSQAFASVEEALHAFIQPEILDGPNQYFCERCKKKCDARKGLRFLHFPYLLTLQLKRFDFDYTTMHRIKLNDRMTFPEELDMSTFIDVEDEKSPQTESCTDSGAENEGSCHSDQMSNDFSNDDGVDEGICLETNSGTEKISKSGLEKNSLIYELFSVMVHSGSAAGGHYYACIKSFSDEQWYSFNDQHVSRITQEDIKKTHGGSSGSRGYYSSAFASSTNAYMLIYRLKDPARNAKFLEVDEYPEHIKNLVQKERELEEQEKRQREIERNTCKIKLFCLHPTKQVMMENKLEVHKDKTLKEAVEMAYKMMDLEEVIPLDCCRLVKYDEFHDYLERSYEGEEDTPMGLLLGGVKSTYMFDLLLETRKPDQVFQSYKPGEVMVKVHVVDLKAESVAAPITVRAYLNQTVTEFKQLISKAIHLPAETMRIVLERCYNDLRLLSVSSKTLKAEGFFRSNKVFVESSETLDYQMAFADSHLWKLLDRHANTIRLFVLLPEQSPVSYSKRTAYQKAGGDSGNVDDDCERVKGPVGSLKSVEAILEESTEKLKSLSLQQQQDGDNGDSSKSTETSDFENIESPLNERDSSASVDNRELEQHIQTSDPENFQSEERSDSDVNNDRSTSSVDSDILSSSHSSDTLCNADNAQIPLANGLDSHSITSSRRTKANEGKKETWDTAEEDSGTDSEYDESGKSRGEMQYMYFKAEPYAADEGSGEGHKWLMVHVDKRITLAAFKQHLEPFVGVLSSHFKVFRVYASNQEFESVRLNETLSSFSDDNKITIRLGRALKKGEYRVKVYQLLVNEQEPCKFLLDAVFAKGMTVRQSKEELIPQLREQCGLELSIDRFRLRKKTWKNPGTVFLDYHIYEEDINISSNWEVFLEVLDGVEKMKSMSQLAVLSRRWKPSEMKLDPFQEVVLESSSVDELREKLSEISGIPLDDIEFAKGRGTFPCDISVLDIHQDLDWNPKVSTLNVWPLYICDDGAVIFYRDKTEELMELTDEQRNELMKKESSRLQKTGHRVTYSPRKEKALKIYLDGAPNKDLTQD
Procedure, shortened: as §1

USP48 = target: T3, USP48 (UniProt Q86UV5)
T3 sequence (whole entry): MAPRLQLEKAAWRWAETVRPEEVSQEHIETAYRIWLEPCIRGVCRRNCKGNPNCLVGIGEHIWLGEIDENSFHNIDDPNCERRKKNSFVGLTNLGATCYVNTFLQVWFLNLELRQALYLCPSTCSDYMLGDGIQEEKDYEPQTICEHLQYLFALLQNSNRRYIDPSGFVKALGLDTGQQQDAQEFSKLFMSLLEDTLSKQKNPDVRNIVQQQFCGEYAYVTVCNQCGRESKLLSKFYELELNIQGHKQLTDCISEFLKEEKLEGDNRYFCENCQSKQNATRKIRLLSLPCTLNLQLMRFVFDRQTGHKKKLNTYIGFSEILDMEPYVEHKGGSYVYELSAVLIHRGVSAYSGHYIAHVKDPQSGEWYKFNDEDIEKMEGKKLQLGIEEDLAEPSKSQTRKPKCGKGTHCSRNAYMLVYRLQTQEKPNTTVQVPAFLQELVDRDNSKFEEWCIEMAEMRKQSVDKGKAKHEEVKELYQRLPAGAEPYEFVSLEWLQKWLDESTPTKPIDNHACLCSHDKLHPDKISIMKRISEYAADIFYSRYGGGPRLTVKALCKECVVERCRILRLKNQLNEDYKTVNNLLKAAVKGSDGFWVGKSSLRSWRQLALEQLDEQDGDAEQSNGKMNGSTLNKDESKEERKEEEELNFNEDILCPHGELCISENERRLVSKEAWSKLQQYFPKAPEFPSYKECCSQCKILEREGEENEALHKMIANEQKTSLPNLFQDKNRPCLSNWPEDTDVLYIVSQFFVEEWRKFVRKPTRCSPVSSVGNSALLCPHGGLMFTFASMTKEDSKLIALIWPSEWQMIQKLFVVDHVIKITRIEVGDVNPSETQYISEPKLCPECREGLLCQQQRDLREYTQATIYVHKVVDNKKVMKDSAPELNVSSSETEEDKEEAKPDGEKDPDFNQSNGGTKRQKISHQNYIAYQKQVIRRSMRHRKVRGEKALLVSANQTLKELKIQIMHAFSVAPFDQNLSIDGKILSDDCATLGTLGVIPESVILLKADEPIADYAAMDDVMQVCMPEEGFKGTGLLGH
Procedure, shortened: as §1

USP5 = target: T4, USP5 (UniProt P45974)
T4 sequence (whole entry): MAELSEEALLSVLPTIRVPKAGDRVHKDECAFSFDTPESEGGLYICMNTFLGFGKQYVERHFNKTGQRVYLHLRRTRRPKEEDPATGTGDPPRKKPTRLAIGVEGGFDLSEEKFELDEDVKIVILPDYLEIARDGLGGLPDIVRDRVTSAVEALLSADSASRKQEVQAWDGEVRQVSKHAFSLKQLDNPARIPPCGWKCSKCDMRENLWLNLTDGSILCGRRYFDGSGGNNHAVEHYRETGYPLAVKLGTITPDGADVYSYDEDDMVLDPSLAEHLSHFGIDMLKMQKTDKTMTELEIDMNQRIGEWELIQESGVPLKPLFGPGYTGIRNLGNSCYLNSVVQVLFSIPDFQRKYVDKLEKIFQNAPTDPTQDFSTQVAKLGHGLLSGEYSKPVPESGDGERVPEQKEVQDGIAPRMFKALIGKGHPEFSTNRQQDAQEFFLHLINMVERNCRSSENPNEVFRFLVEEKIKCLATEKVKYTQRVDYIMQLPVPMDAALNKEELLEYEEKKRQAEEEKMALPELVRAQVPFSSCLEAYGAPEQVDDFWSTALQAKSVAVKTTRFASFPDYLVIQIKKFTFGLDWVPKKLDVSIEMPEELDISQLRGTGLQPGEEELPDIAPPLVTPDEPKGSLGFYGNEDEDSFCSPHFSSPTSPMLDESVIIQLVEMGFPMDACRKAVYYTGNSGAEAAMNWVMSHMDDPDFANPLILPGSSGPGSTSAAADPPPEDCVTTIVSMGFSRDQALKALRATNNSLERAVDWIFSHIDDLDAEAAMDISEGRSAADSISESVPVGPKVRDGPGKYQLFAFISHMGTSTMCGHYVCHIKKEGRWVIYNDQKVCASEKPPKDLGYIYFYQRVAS
Procedure, shortened: as §1

USP54 = USP54 (UniProt Q70EL1)
Procedure, shortened: as §1

USP7 = USP7 (UniProt Q93009)
Procedure, shortened: as §1

USP8 = target: T5, USP8 (UniProt P40818)
T5 sequence (whole entry): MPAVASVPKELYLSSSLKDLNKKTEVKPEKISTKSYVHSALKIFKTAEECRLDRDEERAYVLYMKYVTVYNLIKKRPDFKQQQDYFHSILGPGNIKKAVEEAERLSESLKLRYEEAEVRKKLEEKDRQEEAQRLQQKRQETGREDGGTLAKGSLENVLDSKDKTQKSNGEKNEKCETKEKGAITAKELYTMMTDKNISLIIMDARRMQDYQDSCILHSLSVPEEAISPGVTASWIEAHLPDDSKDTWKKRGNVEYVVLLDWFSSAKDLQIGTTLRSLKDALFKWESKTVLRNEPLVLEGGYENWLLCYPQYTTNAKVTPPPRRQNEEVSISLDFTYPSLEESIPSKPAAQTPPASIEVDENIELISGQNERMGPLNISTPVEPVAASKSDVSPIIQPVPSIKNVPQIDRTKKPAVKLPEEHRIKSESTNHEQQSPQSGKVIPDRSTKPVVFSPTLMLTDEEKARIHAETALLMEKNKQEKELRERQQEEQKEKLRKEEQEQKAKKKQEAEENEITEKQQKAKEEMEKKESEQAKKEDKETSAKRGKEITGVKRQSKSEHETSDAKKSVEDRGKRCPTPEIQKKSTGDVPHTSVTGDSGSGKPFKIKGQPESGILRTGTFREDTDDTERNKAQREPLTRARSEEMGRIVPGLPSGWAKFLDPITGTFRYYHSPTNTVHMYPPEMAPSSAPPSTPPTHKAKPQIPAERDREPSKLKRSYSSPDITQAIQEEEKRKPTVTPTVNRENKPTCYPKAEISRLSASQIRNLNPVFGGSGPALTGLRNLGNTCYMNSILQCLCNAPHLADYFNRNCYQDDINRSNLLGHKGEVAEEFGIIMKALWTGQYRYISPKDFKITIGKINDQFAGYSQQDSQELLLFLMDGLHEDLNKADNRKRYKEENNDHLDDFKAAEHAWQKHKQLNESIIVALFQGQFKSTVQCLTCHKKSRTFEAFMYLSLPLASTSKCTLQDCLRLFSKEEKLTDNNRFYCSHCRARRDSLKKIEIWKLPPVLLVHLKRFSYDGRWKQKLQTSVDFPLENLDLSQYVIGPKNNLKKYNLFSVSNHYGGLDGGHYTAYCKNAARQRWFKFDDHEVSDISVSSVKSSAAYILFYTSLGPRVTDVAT
Procedure, shortened: as §1

USP9X = USP9X (UniProt Q93008)
Procedure, shortened: as §1

UniProt O00487 = target: UniProt O00487
Procedure, shortened: as §1

Measured: log2 ratio of Biotin-Ahx-Ub-VS probe labelling

Chain of USP46 (P62068 whole entry): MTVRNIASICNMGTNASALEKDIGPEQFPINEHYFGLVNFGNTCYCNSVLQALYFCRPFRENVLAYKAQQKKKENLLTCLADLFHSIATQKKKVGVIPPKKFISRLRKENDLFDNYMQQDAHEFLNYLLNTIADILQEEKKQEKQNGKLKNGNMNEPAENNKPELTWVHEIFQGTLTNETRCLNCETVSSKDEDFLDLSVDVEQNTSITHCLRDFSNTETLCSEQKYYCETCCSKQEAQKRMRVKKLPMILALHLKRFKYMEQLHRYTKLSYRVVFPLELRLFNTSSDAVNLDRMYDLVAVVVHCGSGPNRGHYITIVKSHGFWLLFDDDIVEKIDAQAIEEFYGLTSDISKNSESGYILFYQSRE
Chain of USP54 (Q70EL1 whole entry): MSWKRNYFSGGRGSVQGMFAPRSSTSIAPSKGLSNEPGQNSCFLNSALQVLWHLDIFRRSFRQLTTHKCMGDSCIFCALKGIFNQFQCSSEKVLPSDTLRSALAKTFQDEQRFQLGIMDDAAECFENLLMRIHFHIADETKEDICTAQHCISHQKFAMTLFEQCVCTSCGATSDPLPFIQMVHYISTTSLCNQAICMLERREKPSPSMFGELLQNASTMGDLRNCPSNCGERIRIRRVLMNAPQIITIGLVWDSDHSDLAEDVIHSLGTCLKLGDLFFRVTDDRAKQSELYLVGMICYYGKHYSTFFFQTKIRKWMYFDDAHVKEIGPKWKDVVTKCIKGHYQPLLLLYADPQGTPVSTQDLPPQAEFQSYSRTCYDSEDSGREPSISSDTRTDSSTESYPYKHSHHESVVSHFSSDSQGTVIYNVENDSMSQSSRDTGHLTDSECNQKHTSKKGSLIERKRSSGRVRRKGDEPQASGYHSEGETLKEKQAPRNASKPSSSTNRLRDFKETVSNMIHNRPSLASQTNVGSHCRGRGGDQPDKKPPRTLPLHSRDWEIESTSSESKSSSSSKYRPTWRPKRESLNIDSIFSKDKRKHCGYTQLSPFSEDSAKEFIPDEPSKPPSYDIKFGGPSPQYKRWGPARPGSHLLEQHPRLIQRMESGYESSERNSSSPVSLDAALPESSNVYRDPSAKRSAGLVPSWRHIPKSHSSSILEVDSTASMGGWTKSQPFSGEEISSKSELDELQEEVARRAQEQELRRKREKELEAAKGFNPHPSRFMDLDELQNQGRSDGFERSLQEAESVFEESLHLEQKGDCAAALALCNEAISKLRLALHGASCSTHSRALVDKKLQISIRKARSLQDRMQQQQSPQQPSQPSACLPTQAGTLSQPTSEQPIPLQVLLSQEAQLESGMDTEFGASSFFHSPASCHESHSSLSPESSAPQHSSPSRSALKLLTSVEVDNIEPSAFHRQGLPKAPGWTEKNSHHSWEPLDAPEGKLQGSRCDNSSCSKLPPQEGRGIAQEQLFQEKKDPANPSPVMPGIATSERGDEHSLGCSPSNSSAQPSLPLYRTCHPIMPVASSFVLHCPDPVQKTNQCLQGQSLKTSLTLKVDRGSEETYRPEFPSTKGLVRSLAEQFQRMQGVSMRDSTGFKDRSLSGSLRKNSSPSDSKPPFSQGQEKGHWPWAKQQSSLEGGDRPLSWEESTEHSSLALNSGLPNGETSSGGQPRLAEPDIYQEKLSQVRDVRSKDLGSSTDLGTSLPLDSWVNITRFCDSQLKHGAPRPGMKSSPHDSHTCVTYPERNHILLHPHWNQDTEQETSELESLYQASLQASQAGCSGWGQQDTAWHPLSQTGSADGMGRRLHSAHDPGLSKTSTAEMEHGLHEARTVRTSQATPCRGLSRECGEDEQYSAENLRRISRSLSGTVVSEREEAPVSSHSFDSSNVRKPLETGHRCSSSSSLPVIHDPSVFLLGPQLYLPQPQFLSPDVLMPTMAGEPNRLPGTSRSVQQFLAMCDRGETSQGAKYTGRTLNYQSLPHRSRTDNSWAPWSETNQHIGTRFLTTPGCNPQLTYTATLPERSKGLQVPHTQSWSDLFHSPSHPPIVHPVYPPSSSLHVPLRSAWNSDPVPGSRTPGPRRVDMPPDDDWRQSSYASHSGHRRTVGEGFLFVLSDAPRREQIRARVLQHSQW
Chain of USP7 (Q93009 whole entry, looked up): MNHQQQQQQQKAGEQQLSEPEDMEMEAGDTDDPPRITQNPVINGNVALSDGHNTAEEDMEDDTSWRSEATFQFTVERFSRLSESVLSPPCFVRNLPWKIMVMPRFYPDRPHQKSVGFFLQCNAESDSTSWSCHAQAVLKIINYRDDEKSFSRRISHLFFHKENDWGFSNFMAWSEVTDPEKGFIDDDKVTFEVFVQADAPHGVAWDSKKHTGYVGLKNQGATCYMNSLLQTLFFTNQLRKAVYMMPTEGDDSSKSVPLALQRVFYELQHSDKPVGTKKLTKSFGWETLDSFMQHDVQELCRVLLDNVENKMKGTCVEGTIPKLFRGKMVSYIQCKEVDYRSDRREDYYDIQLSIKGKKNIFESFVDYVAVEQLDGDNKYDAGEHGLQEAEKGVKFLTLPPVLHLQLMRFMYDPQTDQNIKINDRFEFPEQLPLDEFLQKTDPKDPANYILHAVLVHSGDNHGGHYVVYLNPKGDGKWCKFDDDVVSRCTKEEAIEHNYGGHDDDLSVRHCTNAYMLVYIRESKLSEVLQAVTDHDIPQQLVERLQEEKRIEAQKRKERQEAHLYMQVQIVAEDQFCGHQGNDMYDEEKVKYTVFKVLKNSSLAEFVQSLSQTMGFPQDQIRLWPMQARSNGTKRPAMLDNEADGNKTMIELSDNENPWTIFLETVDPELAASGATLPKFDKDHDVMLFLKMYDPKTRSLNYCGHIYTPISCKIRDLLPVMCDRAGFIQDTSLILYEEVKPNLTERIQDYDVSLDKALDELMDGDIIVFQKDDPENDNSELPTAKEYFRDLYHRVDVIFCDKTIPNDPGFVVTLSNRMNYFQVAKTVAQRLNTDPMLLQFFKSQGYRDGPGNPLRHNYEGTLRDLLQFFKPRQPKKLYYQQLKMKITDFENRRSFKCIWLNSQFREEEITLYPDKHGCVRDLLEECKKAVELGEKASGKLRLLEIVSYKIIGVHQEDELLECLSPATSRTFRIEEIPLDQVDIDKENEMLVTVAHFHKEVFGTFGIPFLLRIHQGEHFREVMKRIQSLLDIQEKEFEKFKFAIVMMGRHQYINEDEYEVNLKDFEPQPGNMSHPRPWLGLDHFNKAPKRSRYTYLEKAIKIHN
Chain of UniProt O00487 (O00487 whole entry): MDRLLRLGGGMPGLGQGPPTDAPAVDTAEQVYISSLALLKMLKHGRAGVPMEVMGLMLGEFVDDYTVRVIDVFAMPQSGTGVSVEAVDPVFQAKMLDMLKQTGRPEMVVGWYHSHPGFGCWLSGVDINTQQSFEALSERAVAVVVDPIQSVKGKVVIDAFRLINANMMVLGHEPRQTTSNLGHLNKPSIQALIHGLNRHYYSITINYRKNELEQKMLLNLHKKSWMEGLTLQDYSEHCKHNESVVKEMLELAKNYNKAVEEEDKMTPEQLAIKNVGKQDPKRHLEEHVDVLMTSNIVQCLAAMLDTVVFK

O=C(CCl)N1CCC2(CCC(O)CC2)CC1
inactive: USP42 0.175 | USP46 0.0165 | USP47 -0.0514 | USP48 -0.0801 | USP5 0.218 | USP54 0.833 | USP7 -0.00495 | USP8 -0.382 | USP9X -0.156 | UniProt O00487 0.0439
